Test results taken from article PMC4336329 (PLoS ONE, 2015).
The whole screen tested about 310,000 compounds, of which about 14,000 (4.5%) showed an effect of 50% or more. The effect is printed as a negative number. Only a selection was taken, and strong results are over-represented in it overall.

Each compound was assayed against human ether-à-go-go-related gene (hERG) potassium channel (human, UniProt Q12809) (assay: primary screen, population patch clamp on CHO cells stably expressing hERG; higher = less effect of the substance).
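Note: peak tail current of the secondary pulse compared with the same well before compound.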

Sequence of human ether-à-go-go-related gene (hERG) potassium channel (Q12809 whole entry, looked up): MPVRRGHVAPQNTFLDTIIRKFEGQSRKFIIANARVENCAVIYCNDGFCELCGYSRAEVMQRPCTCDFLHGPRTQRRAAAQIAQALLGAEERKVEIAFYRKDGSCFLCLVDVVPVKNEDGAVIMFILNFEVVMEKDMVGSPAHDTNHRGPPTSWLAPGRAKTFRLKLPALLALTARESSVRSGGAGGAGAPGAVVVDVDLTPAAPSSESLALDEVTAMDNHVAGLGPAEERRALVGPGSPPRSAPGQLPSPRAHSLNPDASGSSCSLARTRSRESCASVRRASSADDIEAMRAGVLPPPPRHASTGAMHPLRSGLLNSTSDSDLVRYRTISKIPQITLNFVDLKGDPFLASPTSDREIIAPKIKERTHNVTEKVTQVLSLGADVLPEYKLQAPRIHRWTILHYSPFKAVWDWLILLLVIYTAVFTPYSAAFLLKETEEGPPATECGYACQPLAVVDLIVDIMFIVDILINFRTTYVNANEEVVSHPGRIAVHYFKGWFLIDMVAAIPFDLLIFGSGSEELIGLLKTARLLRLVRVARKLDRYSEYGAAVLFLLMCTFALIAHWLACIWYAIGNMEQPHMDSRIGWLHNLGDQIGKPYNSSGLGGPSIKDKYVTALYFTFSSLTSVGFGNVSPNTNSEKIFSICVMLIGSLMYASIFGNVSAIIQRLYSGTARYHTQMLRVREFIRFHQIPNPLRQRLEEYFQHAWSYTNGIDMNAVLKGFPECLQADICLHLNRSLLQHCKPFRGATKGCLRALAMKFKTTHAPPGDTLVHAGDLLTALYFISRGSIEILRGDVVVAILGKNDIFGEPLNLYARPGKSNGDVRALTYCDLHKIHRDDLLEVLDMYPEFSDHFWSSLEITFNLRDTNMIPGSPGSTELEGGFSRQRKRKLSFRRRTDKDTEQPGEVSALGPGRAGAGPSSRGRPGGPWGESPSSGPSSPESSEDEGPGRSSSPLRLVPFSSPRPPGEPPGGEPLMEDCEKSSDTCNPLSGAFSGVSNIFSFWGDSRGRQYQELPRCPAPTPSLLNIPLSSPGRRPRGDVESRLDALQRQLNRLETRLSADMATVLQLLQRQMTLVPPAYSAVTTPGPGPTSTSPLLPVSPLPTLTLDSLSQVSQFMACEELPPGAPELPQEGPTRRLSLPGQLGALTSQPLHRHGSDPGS

Q: How did the “hERG current change (%, negative = inhibition) at 10uM” value turn out when `CC(NC(=O)c1cccs1)C(c1cccs1)N1CCN(Cc2ccccc2)CC1` (stereo not drawn) was run?
A: -72.7%

Q: `CCn1c(=O)c(C(=O)CN2CCCc3ccccc32)c(N)n(Cc2ccccc2)c1=O` was tested. Which “hERG current change (%, negative = inhibition) at 10uM” value did it give?
A: -6.1%

Q: How did the “hERG current change (%, negative = inhibition) at 10uM” value turn out when `CC(C)(C)OC(=O)NCCCC[C@H](NC(=O)c1[nH]cnc1C(=O)Nc1ccccc1)C(=O)OC(C)(C)C` was run?
A: 15.6%

Q: `O=C(CSc1nc2ccccc2s1)N1N=C(c2cccs2)CC1c1ccc(F)cc1` (stereo not drawn) was tested. Which “hERG current change (%, negative = inhibition) at 10uM” value did it give?
A: 0.782%

Q: For `CCn1c(SCC(=O)NC(=O)c2ccccc2OC)nc2ccccc21`, which “hERG current change (%, negative = inhibition) at 10uM” value is on record?
A: -70.8%

Q: Which “hERG current change (%, negative = inhibition) at 10uM” value does the source give for `Cn1c(N)c(C(=O)COC(=O)COc2ccc(Cl)cc2)c(=O)n(C)c1=O` here?
A: -23.1%

Q: How did the “hERG current change (%, negative = inhibition) at 10uM” value turn out when `CCCN(CC(=O)Nc1ccccc1C)C(=O)CCl` was run?
A: -0.969%

Q: With `COc1cc(NC(=O)CN(c2cc(C)cc(C)c2)S(=O)(=O)c2c(C)[nH]c(=O)[nH]c2=O)cc(OC)c1` as the compound, how does the “hERG current change (%, negative = inhibition) at 10uM” value read?
A: -27.8%

Q: How did the “hERG current change (%, negative = inhibition) at 10uM” value turn out when `CCN(C(=O)COC(=O)c1ccc(Cl)cc1N)C1CCCCC1` was run?
A: -9.34%

Q: `CCOc1cc(NC(=O)CC(C)C)c(OCC)cc1NC(=O)CCn1nnc2ccccc21` was tested. Which “hERG current change (%, negative = inhibition) at 10uM” value did it give?
A: 10.1%

Q: `Cc1ccc2c(c1)nnn2C1CCN(CC(=O)N(c2ccccc2)c2ccccc2)CC1` was tested. Which “hERG current change (%, negative = inhibition) at 10uM” value did it give?
A: 11.4%

Q: For `O=C(/C=C/c1ccc(Br)cc1)NC(=S)N1C[C@H]2C[C@H](C1)c1cccc(=O)n1C2`, which “hERG current change (%, negative = inhibition) at 10uM” value is on record?
A: -57.9%

Q: For `Cn1cc(CN2CCN(c3cnccn3)CC2)c(-c2cccc(Cl)c2)n1`, which “hERG current change (%, negative = inhibition) at 10uM” value is on record?
A: 6.29%

Q: How did the “hERG current change (%, negative = inhibition) at 10uM” value turn out when `CS(=O)(=O)Nc1cccc(C2=NN(C(=O)c3ccco3)C(c3ccco3)C2)c1` (stereo not drawn) was run?
A: -2.88%

Q: `Cc1ccc(NC(=O)c2cccc(C(F)(F)F)c2)cc1NC(=O)c1[nH]cnc1C(N)=O` was tested. Which “hERG current change (%, negative = inhibition) at 10uM” value did it give?
A: -1.07%

Q: `Cn1c(=O)c2c(nc(SCC(=O)NCC3CCCO3)n2C)n(C)c1=O` (stereo not drawn) was tested. Which “hERG current change (%, negative = inhibition) at 10uM” value did it give?
A: 2.28%

Q: For `c1ccc(-c2nc(-n3ccnc3)nc(-n3ccnc3)n2)cc1`, which “hERG current change (%, negative = inhibition) at 10uM” value is on record?
A: -69.4%

Q: With `Nc1nc(NCCOCCO)nc(NCc2ccccc2)c1[N+](=O)[O-]` as the compound, how does the “hERG current change (%, negative = inhibition) at 10uM” value read?
A: -1.49%

Q: `CC(=O)Nc1ccccc1OCCOc1ccc(Br)cc1` was tested. Which “hERG current change (%, negative = inhibition) at 10uM” value did it give?
A: -1.67%

Q: Which “hERG current change (%, negative = inhibition) at 10uM” value does the source give for `CC(=O)c1c(CC(=O)O)[nH]n(-c2nc3ccccc3s2)c1=O` here?
A: 3.17%

Q: With `Clc1ccc(C[n+]2cc(-c3ccccc3)n3c2CCC3)cc1Cl.[Cl-]` as the compound, how does the “hERG current change (%, negative = inhibition) at 10uM” value read?
A: -45.1%

Q: For `O=C(CN1CCCCC1)N1CCc2ccccc21`, which “hERG current change (%, negative = inhibition) at 10uM” value is on record?
A: -6%

Q: Which “hERG current change (%, negative = inhibition) at 10uM” value does the source give for `O=c1c2ccccc2nc(CSc2ncnc3nc[nH]c23)n1-c1ccc(Cl)c(Cl)c1` here?
A: 5.27%

Q: `Cc1ccccc1NC(=O)c1cccc(S(=O)(=O)N2CCOCC2)c1` was tested. Which “hERG current change (%, negative = inhibition) at 10uM” value did it give?
A: 31.9%

Q: With `Br.COC(=O)CN1C(C)=Nc2ccc(Br)cc2C1c1ccccc1` (stereo not drawn) as the compound, how does the “hERG current change (%, negative = inhibition) at 10uM” value read?
A: -49.1%

Q: For `CCN(c1ccc(F)cc1)S(=O)(=O)c1cccc2nsnc12`, which “hERG current change (%, negative = inhibition) at 10uM” value is on record?
A: 2.4%

Q: With `CCOC(=O)c1cnc2cc(C)nn2c1-c1ccccc1` as the compound, how does the “hERG current change (%, negative = inhibition) at 10uM” value read?
A: 3.92%

Q: How did the “hERG current change (%, negative = inhibition) at 10uM” value turn out when `CCOC(=O)C1(CC2CCCCO2)CCN(Cc2cc3ccccc3[nH]2)CC1` (stereo not drawn) was run?
A: -46.1%

Q: How did the “hERG current change (%, negative = inhibition) at 10uM” value turn out when `CNC(=O)NC(=O)CN1C(=O)NC2(CCOc3ccccc32)C1=O` (stereo not drawn) was run?
A: 18.9%

Q: How did the “hERG current change (%, negative = inhibition) at 10uM” value turn out when `Cc1ccc(CNS(=O)(=O)CCNC(=O)c2ccccc2)cc1` was run?
A: -33.5%

Q: `CN1CCCN(C(=O)c2cc(-c3cccc4ccccc34)nc3ccccc23)CC1.Cl` was tested. Which “hERG current change (%, negative = inhibition) at 10uM” value did it give?
A: -59.4%

Q: With `COc1ccccc1NC(=O)Cn1c(C)cc(=O)c2cccc(OC)c21` as the compound, how does the “hERG current change (%, negative = inhibition) at 10uM” value read?
A: -33.3%

Q: How did the “hERG current change (%, negative = inhibition) at 10uM” value turn out when `O=C(CN1CCN(C/C=C/c2ccccc2)CC1)NCc1ccc(Cl)cc1` was run?
A: -78%

Q: How did the “hERG current change (%, negative = inhibition) at 10uM” value turn out when `O=C(O)c1cc(-c2ccc(/C=C3\NC(=O)N(c4ccc(Cl)cc4)C3=O)o2)ccc1Cl` was run?
A: 7.5%

Q: `Cc1ccc(C(c2nnnn2CC2CCCO2)N2CCN(C(=O)c3ccco3)CC2)cc1` (stereo not drawn) was tested. Which “hERG current change (%, negative = inhibition) at 10uM” value did it give?
A: -4.13%

Q: Which “hERG current change (%, negative = inhibition) at 10uM” value does the source give for `Cc1c(NC(=O)CSc2nnnn2-c2ccc(F)cc2)c(=O)n(-c2ccccc2)n1C` here?
A: -2.74%

Q: How did the “hERG current change (%, negative = inhibition) at 10uM” value turn out when `N#Cc1nc(-c2ccccc2Cl)oc1N1CCOCC1` was run?
A: -4.51%

Q: For `CCOCCCN(C)C1CCN(C(=O)c2oc3ccccc3c2NC(=O)Cc2cccc([N+](=O)[O-])c2)CC1`, which “hERG current change (%, negative = inhibition) at 10uM” value is on record?
A: -75.3%

Q: Which “hERG current change (%, negative = inhibition) at 10uM” value does the source give for `O=S(=O)(c1ccccc1)c1nc(-c2cccs2)oc1NCCCn1ccnc1` here?
A: -75.1%

Q: How did the “hERG current change (%, negative = inhibition) at 10uM” value turn out when `COC(=O)c1sc2nc3c(c(-c4cccs4)c2c1N)CCCC3` was run?
A: 9.57%

Q: Which “hERG current change (%, negative = inhibition) at 10uM” value does the source give for `O=C(Nc1cccc(Cl)c1N1CCOCC1)c1ccc(Br)o1` here?
A: 6.64%

Q: With `CNC(=O)C(=O)NCCCN1CCOCC1` as the compound, how does the “hERG current change (%, negative = inhibition) at 10uM” value read?
A: 7.92%

Q: Which “hERG current change (%, negative = inhibition) at 10uM” value does the source give for `CN(CC(=O)Nc1ccc(F)cc1)C(=O)COC(=O)C1CCN(c2ccc(C(F)(F)F)cn2)CC1` here?
A: -65.5%

Q: For `Nc1nnc(SCC(=O)Nc2cccc(S(=O)(=O)N3CCCCC3)c2)s1`, which “hERG current change (%, negative = inhibition) at 10uM” value is on record?
A: -12.8%

Q: How did the “hERG current change (%, negative = inhibition) at 10uM” value turn out when `COc1cc(NS(=O)(=O)c2ccc(NC(=O)c3ccc(C)o3)cc2)nc(OC)n1` was run?
A: -9.23%
